Laboratory results reported in PubChem BioAssay (Tox21).
Results filed as inconclusive are left out. Values without a mark were called inactive. Activity calls are given as the source filed them. The call rests on the fitted dose curve; in most records, active means well fitted activation curve with a large enough effect in the repeat runs; inconclusive means weak or mixed curves; inactive means flat fitted curve, though single readings scatter.

experiment: A CellTox Green Cytotoxicity Assay to monitor cytotoxicity in HEK293 cells - 8 hour (AID 1224884); details: CellTox Green fluorescence; series mostly up to 76.8 µM; cytotoxicity increase: at the top concentration; further: nearly all actives have a fitted effect of over 35% in size
Description: National Center for Advancing Translational Sciences [NCATS]
NIH Chemical Genomics Center [NCGC]
U.S. Environmental Protection Agency [EPA]
National Institutes of Environmental Health Sciences [NIEHS]
National Toxicology Program [NTP]
Cell-based models are critical for drug discovery. Determining the natural cytotoxic effects resulting from test compounds is an essential research activity. A CellTox Green Cytotoxicity Assay to monitor cytotoxicity in real time of continues cell culture during 40 hours of the compound treatment was used to screen Tox21 10K library compounds in Hek293 cells. CellTox Green Cytotoxicity Assay is a nonlytic, homogeneous, biofluorescent method to measure cytotoxicity in cell culture after experimental manipulation. The assay system uses a proprietary asymmetric cyanine dye that is excluded from viable cells but preferentially stains the dead cell's DNA. […] Viable cells produce no appreciable increases in fluorescence. Therefore, the fluorescence signal produced by the binding interaction with dead cell DNA is proportional to cytotoxicity.
The mixture of Hek293 cell suspension and reagents were dispensed at 600cells/6 ul/well in 1536-well tissue culture treated black solid bottom plates using a Multidrop dispenser. After the assay plates were incubated at a 37 C/5% CO2 incubator for 5 hours, 23 nL of compounds dissolved in DMSO, positive and negative controls was transferred to the assay plate by a pintool work station. The plates were incubated at 37 C for 40 hours. The fluorescence intensity were measured at 0h, 8h, 16h, 24h, 32h and 40h time points using ViewLux plate reader during compound treatment.
On the % scale 0 is the no-effect control and ±100 the full control effect; potency means the concentration at half of the fitted maximal effect.

Row | Structure (SMILES) | cytotoxicity increase | Potency
1 | CC(c1ccccc1)(c1ccc(O)cc1)c1ccc(O)cc1 | 17.3% | –
2 | Cc1ccc(N(SC(F)(Cl)Cl)S(=O)(=O)N(C)C)cc1 | – | 21.9 µM (active)
3 | Oc1c(I)cc(I)cc1I | 13.9% | –
4 | O=C1C(I)=CC(=C(c2cc(I)c(O)c(I)c2)c2ccccc2C(=O)O)C=C1I | 6.91% [at 35.3 µM] | –
5 | Cc1ccc2nc3sc(=O)sc3nc2c1 | 4.71% [at 15.8 µM] | –
6 | O=C(c1ccccc1)C(Cl)Cl | -9.04% | –
7 | CCOC(=O)C(O)(c1ccc(Cl)cc1)c1ccc(Cl)cc1 | – | inactive
8 | O=S(=O)(C(Cl)(Cl)Cl)C(Cl)(Cl)Cl | – | 24.5 µM (active)
9 | CCN(CC)C(=O)Cl | -0.341% | –
10 | OC(Cc1ccccc1Cl)(Cn1[nH]cnc1=S)C1(Cl)CC1 (stereo unspecified) | -24.6% | –
11 | COc1cc(OC)c(OC)cc1C=O | -7.19% | –
12 | CO/C=C(/C(=O)OC)c1ccccc1Oc1cc(Oc2ccccc2C#N)ncn1 | -9.66% | –
13 | CN1CSC(=S)N(C)C1 | – | inactive
14 | Cc1cc(C)c(C(=O)P(=O)(c2ccccc2)c2ccccc2)c(C)c1 | -0.622% | –
15 | CC1COC(Cn2cncn2)(c2ccc(Oc3ccc(Cl)cc3)cc2Cl)O1 (stereo unspecified) | 13% | –
16 | CNC(=O)Oc1cc(C)c(SC)c(C)c1 | 15% | –
17 | OCC(c1ccc(Cl)cc1)c1ccc(Cl)cc1 | – | 43.6 µM (active)
18 | N#Cc1cc([N+](=O)[O-])ccc1N | -7.95% | –
19 | Cc1nnc2n1-c1sc(CCc3ccc(CC(C)C)cc3)cc1C(c1ccccc1Cl)=NC2C (stereo unspecified) | 4.76% [at 35.3 µM] | –
20 | O=C(Nc1ccccc1-c1ccc(Cl)cc1)c1cccnc1Cl | – | 46.3 µM (active)
21 | C[C@]12CC[C@@H](O)C[C@@H]1CC[C@@H]1[C@@H]2CC[C@]2(C)C(=O)CC[C@@H]12 | 0.185% | –
